Measurements as given in PubChem BioAssay.
Calls of active or inactive are those of the source.

Assays:
Lefty1 = Lefty1 binders on small-molecule microarrays, primary screen, biochemical, small-molecule microarray, 635/667 nm fluorescence (AID 1139); conditions: small-molecule microarray binding, fluorescence 635/667; higher = more signal
[1] = system: wheat germ agglutinin (Triticum aestivum), Alexa647-labelled; experiment: wheat germ agglutinin binders on compound microarrays, profiling panel, artefact control for SMM control-protein annotation, biochemical, small-molecule microarray, 635/667 nm fluorescence (AID 1140); conditions: WGA-A647 binding, 635 nm fluorescence, higher = more signal;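 note: score merges 667 nm feature emission with signal to noise over triplicate slides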
[2] = molecular target: Luciferin 4-monooxygenase (Photinus pyralis) (UniProt P08659); experiment: firefly luciferase enzyme inhibitors, primary screen, biochemical, luminescence, purified enzyme, 2006 set (AID 1141); conditions: SteadyGlo luminescence, 30 min, higher = more signal, called active from +8 up or from −8 down;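 note: cell-free assay with purified firefly luciferase at 100 ng per well in PBS; test concentration not given here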
Sequence of Luciferin 4-monooxygenase (Photinus pyralis) (P08659 whole entry, looked up): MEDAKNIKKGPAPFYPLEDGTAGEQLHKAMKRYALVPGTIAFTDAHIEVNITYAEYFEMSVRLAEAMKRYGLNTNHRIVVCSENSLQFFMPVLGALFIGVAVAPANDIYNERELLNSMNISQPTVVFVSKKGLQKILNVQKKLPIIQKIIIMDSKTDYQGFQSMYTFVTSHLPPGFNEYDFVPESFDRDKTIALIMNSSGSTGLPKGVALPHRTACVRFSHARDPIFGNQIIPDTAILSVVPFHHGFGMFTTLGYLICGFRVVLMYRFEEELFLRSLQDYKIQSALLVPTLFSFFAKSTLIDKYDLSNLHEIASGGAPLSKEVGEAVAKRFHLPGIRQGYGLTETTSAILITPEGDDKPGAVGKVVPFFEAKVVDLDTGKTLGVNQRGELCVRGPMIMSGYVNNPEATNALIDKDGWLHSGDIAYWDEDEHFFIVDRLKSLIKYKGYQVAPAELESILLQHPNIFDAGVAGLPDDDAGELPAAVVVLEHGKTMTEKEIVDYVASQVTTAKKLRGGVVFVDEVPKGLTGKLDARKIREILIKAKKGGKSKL

[3] = system: Wnt5a (protein binding on small-molecule microarray); experiment: Wnt5a binders on small-molecule microarray, primary screen, biophysical, 635/667 nm fluorescence (AID 1142); conditions: 635 nm fluorescence, higher = more signal;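 note: fluorescence read at 667 nm with signal to noise per printed feature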
[4] = cell viability in Huh7 cells, primary screen, cytotoxicity control for HCV replication inhibitor project, CellTiter-Glo luminescence, basal, 48 h (AID 1143); conditions: Huh7 HCV replicon, higher = more signal, called active from +8 up or from −8 down;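 note: Huh7 hepatoma cells carrying a hepatitis C replication reporter with no stimulus; test concentration not given here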
[5] = CREB reporter modulators without forskolin, primary screen, cell-based, PC12, CRE-LacZ reporter, unstimulated (AID 1145); conditions: no forskolin, luminescence, 4.5 h, higher = more signal, called active from +8 up or from −8 down
[6] = CREB reporter modulators under forskolin, primary screen, cell-based, PC12, CRE-LacZ reporter, forskolin-stimulated (AID 1146); conditions: luminescence, 4.5 h, higher = more signal, called active from +8 up or from −8 down;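 note: PC12 cells with 6xCRE LacZ reporter stimulated by forskolin 10 µM; beta-galactosidase reporter signal reflecting CREB driven transcription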
[7] = molecular target: Streptavidin (Streptomyces avidinii) (UniProt P22629); experiment: streptavidin binders on small-molecule microarray, primary screen, artefact control for SMM compound annotation, biophysical, 635/667 nm fluorescence (AID 1147); conditions: streptavidin binding, higher = more signal;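 note: signal reflects streptavidin binding to arrayed compounds as a control protein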
Sequence of Streptavidin (Streptomyces avidinii) (P22629 whole entry, looked up): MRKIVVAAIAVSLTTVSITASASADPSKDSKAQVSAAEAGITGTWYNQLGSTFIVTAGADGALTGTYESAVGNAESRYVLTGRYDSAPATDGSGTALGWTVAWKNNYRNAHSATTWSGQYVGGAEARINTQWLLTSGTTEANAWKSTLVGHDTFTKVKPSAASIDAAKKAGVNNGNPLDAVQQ

[8] = small-molecule binders of probe aInhba, primary screen, biochemical, small-molecule microarray, 635/667 nm fluorescence (AID 1148); conditions: higher = more signal;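 note: score merges 667nm spot fluorescence with signal-to-noise for antibody binding to printed compounds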
Torsin-1A (Homo sapiens) [9] = molecular target: Torsin-1A (Homo sapiens) (UniProt O14656); experiment: torsin A binders from cell lysate, primary screen, small-molecule microarray, wild-type, 635/667 nm (AID 1149); conditions: COS7 hTOR1A-WT lysate, 635 nm fluorescence, higher = more signal
Sequence of Torsin-1A (Homo sapiens) (O14656 whole entry, looked up): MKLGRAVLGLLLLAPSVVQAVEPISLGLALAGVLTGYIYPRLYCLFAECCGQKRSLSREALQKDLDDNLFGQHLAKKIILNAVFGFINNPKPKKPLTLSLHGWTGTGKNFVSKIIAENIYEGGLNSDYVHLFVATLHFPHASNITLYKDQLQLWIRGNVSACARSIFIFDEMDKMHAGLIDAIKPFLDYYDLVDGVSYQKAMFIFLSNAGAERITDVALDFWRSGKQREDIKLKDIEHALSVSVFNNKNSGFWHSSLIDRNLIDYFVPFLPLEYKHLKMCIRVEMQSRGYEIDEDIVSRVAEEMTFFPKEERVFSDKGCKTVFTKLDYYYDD

Torsin-1A (Homo sapiens) [10] = molecular target: Torsin-1A (Homo sapiens) (UniProt O14656); experiment: small-molecule binders of mutant TOR1A in lysate, primary screen, cell lysate, small-molecule microarray, COS7 lysate, 635/667 nm fluorescence (AID 1150); conditions: COS7 hTOR1A mutant lysate, 635 nm fluorescence, higher = more signal;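 note: score pools 667 nm emission and signal to noise measuring lysate protein binding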
[11] = system: Sonic hedgehog protein (Shh); experiment: small-molecule binders of Shh protein, primary screen, biochemical, small-molecule microarray, 635/667 nm fluorescence (AID 1151); conditions: small-molecule microarray binding, 635 nm fluorescence; higher = more signal;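 note: Shh protein binding to compounds spotted on small-molecule microarray slides; score combines spot fluorescence intensity with signal-to-noise across triplicate slides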
[12] = E. coli DRC41 culture turbidity changes, primary screen, E. coli filamentation inducer project, strain DRC41, OD650, 48 h (AID 1152);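 note: E. coli MC1000 strain DRC41 lacking acrAB efflux pump and sulA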; conditions: E. coli DRC41 (acrAB sulA), higher = more signal, called active from +8 up or from −8 down
[13] = small-molecule binders of probe aLefty1, primary screen, biochemical, small-molecule microarray, 635/667 nm fluorescence (AID 1153); conditions: higher = more signal;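 note: score merges spot fluorescence with signal-to-noise ratio from the scanned slide images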
[14] = PSAC antagonists in infected red cells, primary screen, cell-based, P. falciparum Indochina, OD700, 1 h (AID 1154); conditions: P. falciparum Indochina infected RBC osmotic lysis, higher = more signal, called active from +8 up or from −8 down
[15] = PSAC antagonists in infected red cells, primary screen, cell-based, P. falciparum Indochina, OD700, 2 h (AID 1155);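 note: lysis reports solute entry through the parasite surface anion channel PSAC; channel blockers reduce lysis of infected cells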; conditions: P. falciparum Indochina infected erythrocytes, osmotic lysis OD700; higher = more signal, called active from +8 up or from −8 down
[16] = osmotic lysis modulators in infected erythrocytes, primary screen, PSAC antagonist project, cell-based, P. falciparum Indochina, OD700, 3 h (AID 1156); conditions: higher = more signal, called active from +8 up or from −8 down
[17] = PSAC antagonists in infected red cells, primary screen, cell-based, P. falciparum Indochina, OD700, 18 h (AID 1157); conditions: P. falciparum Indochina infected erythrocytes, osmotic lysis OD700, 18 h; higher = more signal, called active from +8 up or from −8 down
[18] = modulators of S6 phosphorylation in cells, primary screen, cell-based, A549, cytoblot, luminescence, serum-stimulated (AID 1158); conditions: A549 phospho-S6 cytoblot, 5 h, higher = more signal;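 note: serum-stimulated A549 lung adenocarcinoma cells; signal is phosphorylated S6 detected by cytoblot immunostaining with HRP secondary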
[19] = molecular target: NADPH oxidase 2 (Homo sapiens) (UniProt P04839); experiment: NOX2-dependent H2O2 signal modulators, primary screen, NOX inhibitor project, cell-based, HEK293-NOX2, PMA-stimulated, Amplex Red fluorescence (AID 1159); conditions: 45 min, higher = more signal, called active from +8 up or from −8 down; note: test concentration not given here
Sequence of NADPH oxidase 2 (Homo sapiens) (P04839 whole entry, looked up): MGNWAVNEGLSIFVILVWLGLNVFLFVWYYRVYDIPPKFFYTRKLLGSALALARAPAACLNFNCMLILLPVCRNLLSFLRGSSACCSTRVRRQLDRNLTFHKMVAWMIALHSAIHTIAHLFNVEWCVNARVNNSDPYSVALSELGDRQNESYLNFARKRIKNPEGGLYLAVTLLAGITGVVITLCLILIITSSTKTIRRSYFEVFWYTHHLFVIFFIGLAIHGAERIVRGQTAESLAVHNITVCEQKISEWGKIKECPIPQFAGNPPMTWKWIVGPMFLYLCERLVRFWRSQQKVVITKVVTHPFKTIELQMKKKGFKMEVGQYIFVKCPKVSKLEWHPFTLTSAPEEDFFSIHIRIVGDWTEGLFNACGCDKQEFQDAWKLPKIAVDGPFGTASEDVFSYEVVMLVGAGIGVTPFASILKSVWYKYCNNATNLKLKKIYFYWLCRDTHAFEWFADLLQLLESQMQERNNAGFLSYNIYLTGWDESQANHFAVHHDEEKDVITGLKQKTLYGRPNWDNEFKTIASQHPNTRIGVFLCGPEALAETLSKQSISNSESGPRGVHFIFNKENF

| Compound | composite z-score (Lefty1) | composite z-score [1] | z-score [2] | composite z-score [3] | z-score [4] | z-score [5] | z-score [6] | composite z-score [7] | composite z-score [8] | composite z-score (Torsin-1A (Homo sapiens) [9]) | composite z-score (Torsin-1A (Homo sapiens) [10]) | composite z-score [11] | z-score [12] | composite z-score [13] | z-score [14] | z-score [15] | z-score [16] | z-score [17] | z-score [18] | z-score [19] |
| --- | --- | --- | --- | --- | --- | --- | --- | --- | --- | --- | --- | --- | --- | --- | --- | --- | --- | --- | --- | --- |
| CCOC(=O)C[C@H]1[C@H](OC(=O)c2ccc(-c3ccccc3)cc2)[C@@H](NC(=O)c2ccccc2)c2cc(OCCCO)ccc2N1C(=O)c1ccccc1 | -0.0764 | 0.646 | -0.517 (inactive) | 0.15 | -2.94 (inactive) | 0.251 (inactive) | -0.843 (inactive) | 0.0439 | 0.105 | 0.217 | 0.792 | 0.082 | 2.36 (inactive) | 0.167 | 0.788 (inactive) | -0.846 (inactive) | -0.0889 (inactive) | -1.09 (inactive) | 1.58 | 2.09 (inactive) |
| COC(=O)[C@@]1(CCC(=O)OC(C)(C)C)COC(c2ccc(OCCCO)cc2)=N1 | -2.55 | -1.57 | -1.4 (inactive) | -0.328 | -0.243 (inactive) | 0.694 (inactive) | -1.14 (inactive) | -1.44 | -0.109 | -1.3 | -0.742 | -1.03 | 1.06 (inactive) | 0.0721 | 21 (active) | 3.26 (inactive) | 0.0081 (inactive) | 0.613 (inactive) | 0.21 | -0.0972 (inactive) |
| CCOC(=O)C[C@H]1[C@H](OC(=O)c2cc3ccccc3oc2=O)[C@@H](NC(=O)c2ccccc2)c2cc(OCCCO)ccc2N1C(=O)Cc1ccc(OC)cc1 | 0.584 | 0.247 | -0.243 (inactive) | 0.146 | -4.64 (inactive) | 8.63 (active) | -2.07 (inactive) | 0.0709 | 0.0464 | 0.151 | 0.098 | 0.251 | 3.12 (inactive) | -0.0051 | 3.28 (inactive) | -0.825 (inactive) | 0.076 (inactive) | -2.29 (inactive) | 2.39 | -0.224 (inactive) |
| COc1ccc([Si](C)(C)[C@H]2[C@H](CC(=O)N(CCO)Cc3ccccc3)O[C@@]3(C(=O)N(Cc4ccc(N5CCC5=O)cc4)c4ccccc43)[C@@H]2C)cc1 | -0.143 | 0.429 | -1.23 (inactive) | -0.161 | -2.68 (inactive) | 1.82 (inactive) | -0.316 (inactive) | -0.161 | -0.128 | 0.162 | 0.294 | 0.407 | 1.33 (inactive) | -0.188 | 27.1 (active) | 21.7 (active) | 0.241 (inactive) | 2.17 (inactive) | 1.39 | 0.946 (inactive) |
| CC(C)C[C@@H]1NC(=O)[C@@H]2C[C@H](C(=O)NCCCCCNC(=O)CS)[C@H](c3cccc(OCCO)c3)N2C1=O | 1.13 | 1.23 | -2.15 (inactive) | 0.257 | -1.59 (inactive) | 0.147 (inactive) | -1.09 (inactive) | 0.811 | 0.0207 | 1.31 | 0.824 | 2.03 | 1.8 (inactive) | 0.348 | 3.21 (inactive) | -0.422 (inactive) | -1.74 (inactive) | -1.93 (inactive) | 0.955 | 2.24 (inactive) |
| COC(=O)C(CC#Cc1ccc2c(c1)[C@]1(C(=O)N2)[C@H](C(N)=O)[C@H]2C(=O)O[C@H](c3ccccc3)[C@H](c3ccccc3)N2[C@@H]1c1ccc(O)cc1)C(=O)OC | -0.861 | -0.3 | -1.43 (inactive) | -0.156 | -0.229 (inactive) | 0.182 (inactive) | -0.909 (inactive) | -1.09 | -0.504 | -0.372 | 0.488 | -0.295 | 1.66 (inactive) | -0.696 | 14.5 (active) | 1.23 (inactive) | 0.974 (inactive) | 0.37 (inactive) | 0.331 | 1.32 (inactive) |
| C=CCN1C(=O)[C@@]2(O[C@@H](CCO)[C@H]([Si](C)(C)c3ccc(OC)cc3)[C@H]2C)c2cc(N(C=O)c3ccccc3)ccc21 | 0.124 | 0.918 | -1.66 (inactive) | 0.125 | -7.99 (inactive) | 16.9 (active) | -4.02 (inactive) | -0.387 | -0.0044 | 0.0589 | 0.0237 | 0.207 | 1.55 (inactive) | -0.16 | 24 (active) | 7.57 (inactive) | -0.599 (inactive) | 0.279 (inactive) | 0.183 | -0.477 (inactive) |
| C=C(/C(=C/C[C@H](OC(C)=O)c1cccc(OCCO)c1)c1cc(C(=O)OC)ccc1OC)C(C)C | -0.0603 | -0.907 | -1.84 (inactive) | -0.0431 | -0.802 (inactive) | 11.7 (active) | -1.02 (inactive) | -0.948 | -0.128 | -0.0282 | -0.193 | 0.237 | 1.81 (inactive) | -0.191 | 6.36 (inactive) | 1.29 (inactive) | 2.46 (inactive) | 0.576 (inactive) | -0.228 | 2.19 (inactive) |
